Screening results from PubChem.
An excerpt weighted towards active compounds, which were near 19% of everything screened.
HT1080NT lethal = kills 2HG-producing HT-1080-NT fibrosarcoma cells; HT-1080-NT fibrosarcoma viability, CellTiter-Glo ATP luminescence, 48 h; Potency, µM (titrated, usually from 46.1 µM), without a hit: at the highest dose activity, negative = less viability, most hits filed as cytotoxic; 360,000 compounds, 1.6% hits; AID 686970;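 further: NT is the 2HG producing partner of a matched IDH1 knockdown line; 0% = DMSO-treated cells and -100% = media-only wells without cells; nearly all actives have a fitted effect of over 55% in size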
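HT-1080-NT fibrosarcoma cells (2HG-overproducing), 750 cells/well in RPMI with 5% FBS, dosed after 2 h and incubated 48 h at 37C. CellTiter-Glo luminescence normalized to DMSO and no-cell wells; concentration-response curves fitted and classed.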
DT40 TDP1 CPT = growth inhibition of DT40 Tdp1-/-;hTDP1 cells with camptothecin (screen for TDP1 inhibitors); chicken DT40 Tdp1-/-;hTDP1 cells + 20 nM CPT, ATP luminescence, 48 h; Potency, µM (highest dose often 46.2 µM), without a hit: top-dose activity change, negative = growth inhibition, usual class: inhibitors; 420,000 compounds, 12% hits; AID 686979; further: nearly all actives have a fitted effect of over 55% in size
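Chicken DT40 Tdp1-/- cells stably complemented with human TDP1 were seeded at 400 cells/well in medium containing 20 nM camptothecin, exposed to pin-transferred compounds, and grown at 37 °C for at least 48 hr. Viability was read as ATP luminescence.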
HT1080 IDH1KD tx = toxicity to HT-1080 IDH1 knockdown cells (counter line); HT-1080 IDH1 knockdown viability, ATP luminescence, 48 h; 360,000 compounds, 2% hits; AID 686971; Potency, µM (titrated, usually from 46.1 µM), inactives show at the highest dose activity, negative = toxicity, usual class: cytotoxic;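 further: 0% = DMSO wells and -100% = cell-free medium wells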
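Knockdown cells (IDH1KD HT-1080) received compounds 2 h after plating at 750 cells/well and were kept 48 h at 37 °C in 5% FBS RPMI. A CellTiter-Glo luminescence read gave % activity for curve fitting.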
KB-3-1 tox = kills parental KB-3-1 adenocarcinoma cells. KB-3-1 viability, CellTiter-Glo ATP luminescence, 72 h. 400,000 compounds, 1.4% hits. Potency, µM (highest dose often 46.1 µM), actives largely listed as cytotoxic; further: nearly all actives have a fitted effect of over 60% in size
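Screening of KB-3-1 cells (DMEM, 10% FBS, phenol-red free) ran from lowest to highest compound concentration; after 72 h at 37 °C viability was read luminescently and curves fitted.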
KB-V1 MDR tox = KB-V1 MDR subline cytotoxicity | KB-V1 MDR cells viability, CellTiter-Glo, 72 h | 400,000 compounds, 3.4% hits | AID 1347076 | Potency, µM (top dose mostly 46.1 µM), hits mostly cytotoxic; further: nearly all actives have a fitted effect of over 60% in size
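Cytotoxicity toward P-gp-expressing KB-V1 cells was determined as loss of CellTiter-Glo luminescence after 72 h at 37 degrees C. Compounds were tested in quantitative HTS format across a concentration range, with curves fitted to normalized data.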
TDP1 cell noCPT = qHTS for Inhibitors of human tyrosyl-DNA phosphodiesterase 1 (TDP1): qHTS in cells in absence of CPT | Potency, µM (top dose mostly 46.2 µM), for the others: at the top dose activity change, negative = growth inhibition, hits mostly inhibitors | 420,000 compounds, 15% hits | DT40 Tdp1-/- hTDP1 cells, no CPT, ATP luminescence, 48 h; further: nearly all actives have a fitted effect of over 55% in size
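Growth kinetics read by CellTiter-Glo luminescence after ≥48 hr at 37 °C. Cells: DT40 Tdp1-/- stably carrying human TDP1, 400 per well, compound exposure in the absence of CPT (DMSO vehicle).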
* marks the source's active call; other numbers are inactive results; i = inactive; ? = inconclusive; / = no result given; [ ] = remark or other dose. The call rests on the fitted dose curve; in most records, active means well fitted curve in the direction sought with a large enough effect; inconclusive means small, poorly fitted or top-dose-only effect, or another doubt; inactive means no such curve, though single readings can be large; an effect the other way counts as inactive or inconclusive. Unless noted, on the % scale 0 is the no-effect control and ±100 the full control effect; potency means the concentration at half of the fitted maximal effect.

SMILES	HT1080NT lethal	DT40 TDP1 CPT	HT1080 IDH1KD tx	KB-3-1 tox	KB-V1 MDR tox	TDP1 cell noCPT
CN(c1ccccc1)S(=O)(=O)c1ccc(C(=O)N2CCCC2)cc1	6.0%	-22.8%	6.8%	i	i	-28.7%
COc1ccccc1CN1CCOc2ccc(C(C)(O)COc3ccccc3)cc2C1 (centres undefined)	/	10.2%[9.04 µM]	/	/	/	-26.5%
CC1CN(c2ccc([N+](=O)[O-])c(NCCOc3ccccc3)c2)CCN1 (centres undefined)	14.6µM*	?	16.4µM*	i	?	?
Cc1ccc(CNS(=O)(=O)c2ccc3c(c2)CCN3C(=O)C2CCC2)cc1	-21.5%	?	-2.0%	i	i	?
Cc1cnc(NC(=O)c2cccs2)s1	-28.8%	-2.4%	-24.6%	?	?	-25.0%
Cc1ccc(S(=O)(=O)N2CCN=C2SCc2ccccc2)cc1	0.3%	-13.2%	0.3%	i	i	11.8%
Cc1ccc(C)c2[nH]c(=O)c(CN(CCCN(C)C)C(=O)NCc3ccccc3)cc12	-23.1%	?	-13.0%	?	i	23.1µM*
Cc1cccc(C(=O)N[C@H](C(=O)Nc2nc3ccccc3[nH]2)C(C)C)c1	5.8µM*	3.26µM*	5.8µM*	5.17µM*	?	3.66µM*
Cc1nn(Cc2ccccc2Cl)c(C)c1NC(=O)NC12CC3CC(CC(C3)C1)C2	?	?	?	?	i	?
C[C@@]12CCC=C[C@H]1[C@H](c1ccoc1)N(Cc1ccccc1)C2=O	-6.0%	-7.5%	-4.8%	i	i	-5.4%
COc1ccc(Cl)cc1NC(=O)CSc1nc(-c2ccccc2)c2ccccc2n1	/	7.31µM*	/	/	/	20.6µM*
[O-][n+]1ccc(C(O)c2ccccc2)cc1 (centres undefined)	4.7%	-9.7%	8.9%	i	i	15.2%
Cc1ccc(OCC(=O)Nc2cccc(S(=O)(=O)N3CCCCCC3)c2)c([N+](=O)[O-])n1	-1.4%	?	-0.5%	i	?	16.4µM*
CN1CCN(C(=O)C2Cc3c(-c4ccc5c(c4)OCO5)ccnc3O2)CC1 (centres undefined)	1.9%	-20.9%	8.9%	i	i	-29.9%
COc1ccc(N(Cc2nnc3n2CCCCC3)C(=O)Nc2cccc(C)c2)cc1Cl	/	0.3%	/	i	i	10.1%
C=CCC1(Cl)C(=O)C(Cl)=C(N2CCN(C)CC2)C1(OC)OC (centres undefined)	11.2%	0.4%	8.9%	i	i	-2.7%
O=C(N/N=C1\CC2CC=CC12)c1ccc(O)cc1 (centres undefined)	-2.4%	22.3%	1.5%	?	i	3.2%
COc1ccc(OC)c(Nc2cc(C)nc3ccc(C)cc23)c1	5.17µM*	4.61µM*	3.66µM*	7.31µM*	5.17µM*	5.17µM*
CCOC(=O)c1cccc(NC(=O)CSc2ncc3c(n2)-c2ccc(Cl)cc2N(Cc2ccccc2)S3(=O)=O)c1	/	?	/	i	i	1.46µM*
CSc1ncnc2[nH]ccc12	-1.4%	-6.5%	-9.6%	i	i	-24.5%
N#CC12COC3(CCCCC3C1(C#N)C#N)OC2=N (centres undefined)	0.1%	2.31µM*	0.4%	i	i	2.59µM*
COC(=O)c1cn(C(=O)c2ccc(F)cc2)c2ccccc12	16.5%	-3.4%	19.5%	i	i	2.5%
O=S(=O)(NC1CC2CCC1C2)c1ccc(Br)cc1 (centres undefined)	-4.7%	-20.0%	-7.4%	?	i	-15.5%
COc1ccc(CNC(=O)c2ccc3nc(CCc4ccccc4)oc3c2)cc1OC	/	18.4µM*	/	i	?	16.4µM*
O=C(c1ccc(COc2ccccc2Br)cc1)N1CCCCC1	-17.5%	14.6µM*	-26.6%	i	i	16.4µM*
SMILES	HT1080NT lethal	DT40 TDP1 CPT	HT1080 IDH1KD tx	KB-3-1 tox	KB-V1 MDR tox	TDP1 cell noCPT
C=CCOc1ccc(C[C@H](N)C(=O)NC[C@H]2O[C@@H](n3cnc4c(N)ncnc43)[C@H](O)[C@@H]2O)cc1	-0.6%	-13.5%	4.1%	i	i	-22.0%
CCOc1ccccc1NC(=O)CN1C(=O)COc2ccc(S(=O)(=O)N3CCCCC3)cc21	/	20.6µM*	/	/	/	23.1µM*
CCN(CC)C(=O)CSCc1cnn(-c2ccccc2)c1-n1cccc1	-1.7%	?	2.6%	i	?	16.4µM*
CCCCN1CC(COCc2ccccc2)Oc2cccc(OCc3ccc(OC)cc3)c2S1(=O)=O (centres undefined)	4.7%	5.8µM*	8.3%	i	i	4.11µM*
Fc1ccc(Nc2c(-c3c[nH]c4ccccc34)nc3ccccn23)cc1	/	16.4µM*	/	i	i	20.6µM*
Cc1ccc2cc(CCNC(=O)c3ccc(Br)o3)c(=O)[nH]c2c1	0.1%	?	17.5%	?	18.4µM*	?
Cc1cccc(CSC2=NCCN2C(=O)c2ccc(S(=O)(=O)N(C)C)cc2)c1	-12.1%	?	-1.5%	i	i	23.1µM*
COc1ccccc1CN1C(=O)CN(C2CCCCCC2)C(=O)C1c1ccc(F)cc1 (centres undefined)	3.5%	20.6µM*	?	i	i	17.8µM*
Cc1ccc(CN2CCCN(CC(=O)Nc3ccc(C)cc3C)S2(=O)=O)cc1	/	?	/	i	i	14.6µM*
CCOC(=O)C1=C(COC(=O)CCOc2cc(C)ccc2C)NC(=O)NC1C (centres undefined)	-0.7%	-4.0%	2.2%	i	i	-24.3%
S=C(Nc1ccccc1Cl)N1CCCCCC1	23.6%	-18.8%	7.6%	i	i	-14.3%
CC(C)=NOCC(=O)Nn1c(COc2ccccc2)nc2ccccc2c1=O	-3.2%	-9.2%	-4.3%	i	i	6.8%
O=C(/C=C/c1ccco1)Nc1cccc(C(=O)Nc2ccccc2C(=O)O)c1	0.3%	-1.9%	3.0%	i	?	16.4%
CCC(C)Cn1c(/C=C/c2ccccc2)nc2ccccc21 (centres undefined)	/	9.2µM*	/	i	?	9.2µM*
CC(C)CCOc1ccc(/C=N/N2C(=O)CSC2=S)cc1	17.0%	?	18.9%	i	i	?
CC(=O)Nc1ccc(NC(=O)c2cc(-c3cc(C)c(C)cc3O)n[nH]2)cc1	?	-8.9%	?	i	i	-16.8%
